Experimental findings from PubChem BioAssay (NCATS) are described below.

The nature of assay [1]: Quantitative High-Throughput drug screen in 47 multiple myeloma cell lines against the NCATS MIPE library collection: XG6_PLB cell viability assay (AID 1919865). Further: nearly all actives have a fitted effect of over 40% in size. Further: potency means the concentration at half of the fitted maximal effect. In short, it runs like this:
(§1)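 500 cells/well per myeloma line exposed to pinned MIPE 4.0 compounds for 48 h at 37 °C, 5% CO2. Viability read as ATP by CellTiter-Glo luminescence, normalised to DMSO-only (100%) and media-only (0%) wells.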

The nature of assay [2]: Quantitative High-Throughput drug screen in 47 multiple myeloma cell lines against the NCATS MIPE library collection: XG1_PLB cell viability assay (AID 1919866). Further: nearly all actives have a fitted effect of over 35% in size. Further: potency means the concentration at half of the fitted maximal effect. In short, it runs like this:
as §1

Assay [3] is described as follows: Quantitative High-Throughput drug screen in 47 multiple myeloma cell lines against the NCATS MIPE library collection: PE2_PLB cell viability assay (AID 1919869). Further: nearly all actives have a fitted effect of over 35% in size. Further: potency means the concentration at half of the fitted maximal effect. In short, it runs like this: as §1
The nature of assay [4]: Quantitative High-Throughput drug screen in 47 multiple myeloma cell lines against the NCATS MIPE library collection: KMS11_JCRBsus cell viability assay (AID 1919873). Further: nearly all actives have a fitted effect of over 50% in size. Further: potency means the concentration at half of the fitted maximal effect. The procedure, abridged: as §1
The nature of assay [5]: Quantitative High-Throughput drug screen in 47 multiple myeloma cell lines against the NCATS MIPE library collection: KMS28BM_JCRB cell viability assay (AID 1919874). Further: nearly all actives have a fitted effect of over 35% in size. Further: potency means the concentration at half of the fitted maximal effect. The procedure, abridged:
as §1

A short description of assay [6]: Quantitative High-Throughput drug screen in 47 multiple myeloma cell lines against the NCATS MIPE library collection: PCM6_Riken cell viability assay (AID 1919870). Further: nearly all actives have a fitted effect of over 30% in size. Further: potency means the concentration at half of the fitted maximal effect. In short, it runs like this:
as §1

A short description of assay [7]: Quantitative High-Throughput drug screen in 47 multiple myeloma cell lines against the NCATS MIPE library collection: OPM2_DSMZ cell viability assay (AID 1919872). Further: nearly all actives have a fitted effect of over 30% in size. Further: potency means the concentration at half of the fitted maximal effect. The procedure, abridged:
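Relative luminescence from CellTiter-Glo served as the viability signal, referenced to DMSO-treated (100%) and cell-free medium (0%) controls. Treatment lasted 48 hours at 37C with 500 cells per well.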

Assay [8] in a line: Quantitative High-Throughput drug screen in 47 multiple myeloma cell lines against the NCATS MIPE library collection: RPMI8226_ATCC cell viability assay (AID 1919871). Further: nearly all actives have a fitted effect of over 30% in size. Further: potency means the concentration at half of the fitted maximal effect. The procedure, abridged: as §1
Assay [9] concerns the target Cytochrome P450 3A4 (Homo sapiens) (UniProt P08684). Briefly: qHTS for inhibitors of CYP3A4 against the NCATS DSHEA and TCM libraries (AID 1919971).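 Further: on the % scale 0 is the no-effect control and ±100 the full control effect; inhibition lowers luminescence from luciferin made by CYP3A4.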 The procedure, abridged: (§2)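 Luminescent P450-Glo format: compounds preincubated 15 min with enzyme and luciferin substrate, reaction run 30-45 min after NADPH regeneration solution. Intraplate controls: ketoconazole for CYP3A4 and CYP2C19, sulfaphenazole for CYP2C9.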
(In general: qHTS replaces the single test concentration by a dilution series.)

Assay [10] has as its target Cytochrome P450 2D6 (Homo sapiens) (UniProt P10635). The assay is described as follows: qHTS for inhibitors of CYP2D6 against the NCATS DSHEA and TCM libraries (AID 1919972). Further: on the % scale 0 is the no-effect control and ±100 the full control effect. In short, it runs like this: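 Luminescent P450-Glo read-out of CYP2D6 turnover of a luciferin substrate after NADPH-driven reaction of 30-45 min at room temperature. Compounds were first preincubated 15 min with enzyme at titrated concentrations; quinidine was the intraplate control.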

Assay [11] deals with Cytochrome P450 2C9 (Homo sapiens) (UniProt P11712). The assay is described as follows: qHTS for inhibitors of CYP2C9 against the NCATS DSHEA and TCM libraries (AID 1919973).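 Further: luminogenic pro-luciferin CYP2C9 substrate turned into luciferin with NADPH regeneration; series mostly up to about 34 µM; on the % scale 0 is the no-effect control and ±100 the full control effect.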 The procedure, abridged:
as §2

Assay [12] is described as follows: KB-3-1 P-gp reporter qHTS against the NCATS DSHEA and TCM libraries (AID 1919975). Further: 0% is about no effect. In short, it runs like this:
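Cell viability by CellTiter-Glo luminescence following ~72 h compound exposure (concentration-response). Uses parental, non-P-gp-overexpressing KB-3-1 line, 500 cells/well in DMEM/10% FBS, attached ~4 h before dosing.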

Assay [13] in a line: qHTS Counterscreen for compound interference against the NCATS DSHEA and TCM libraries (AID 1919978).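 Further: compounds preincubated with 1 µM D-luciferin or buffer before detection reagent; % of control where 0% means no effect.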 The following applies: firefly luciferase detection reagent interference, luminescence. The procedure, abridged: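 With 1 uM D-luciferin or phosphate buffer only, compounds at final 19.5 nM–39.8 uM were incubated for 15 min at room temperature. Luciferase detection reagent was then added, and luminescence was measured after a further 30 min at room temperature.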

The nature of assay [14]: Dual reporter qHTS for agonist of Pregnane X Receptor (hPXR) against the NCATS DSHEA and TCM libraries: Fluorescence readout (AID 1920058). Further: 0% is about no effect. In short, it runs like this:
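hPXR-Luc HepG2 cells, 2000/well in charcoal-stripped serum, attached 5 h, dosed for ~24 h at 37 °C. Fluorescence read is CellTiter-Fluor viability (Ex/Em 405/540 nm); rifampicin positive, tetraoctyl ammonium bromide (92 µM) cytotoxicity controls.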

The target in assay [15] is Nuclear receptor subfamily 1 group I member 2 (Homo sapiens) (UniProt O75469). The assay is described as follows: Dual reporter qHTS for agonist of Pregnane X Receptor (hPXR) against the NCATS DSHEA and TCM libraries: Luminescence readout (AID 1920059). Further: 0% is about no effect. In short, it runs like this: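 hPXR-Luc HepG2 cells, 2000/well in 5% charcoal-stripped FBS medium, attached 5 h, then exposed 24 h at 37C to compounds. Viability by CellTiter-Fluor, then luciferase luminescence with ONE-Glo.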
Sequence of Nuclear receptor subfamily 1 group I member 2 (Homo sapiens) (O75469 whole entry, looked up): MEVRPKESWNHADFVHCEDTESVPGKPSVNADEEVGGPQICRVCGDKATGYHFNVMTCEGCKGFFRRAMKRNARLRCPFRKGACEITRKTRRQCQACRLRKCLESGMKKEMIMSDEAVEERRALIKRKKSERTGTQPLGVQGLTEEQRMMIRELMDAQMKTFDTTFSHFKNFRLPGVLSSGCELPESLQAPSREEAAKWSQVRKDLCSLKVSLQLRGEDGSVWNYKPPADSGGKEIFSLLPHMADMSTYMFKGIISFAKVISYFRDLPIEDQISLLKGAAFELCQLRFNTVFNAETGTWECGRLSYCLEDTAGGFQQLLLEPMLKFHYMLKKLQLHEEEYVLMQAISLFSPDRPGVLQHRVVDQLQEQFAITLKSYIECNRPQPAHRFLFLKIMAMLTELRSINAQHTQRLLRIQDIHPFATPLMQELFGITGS

Assay [16] has the same target. The assay is described as follows: Dual reporter qHTS for antagonist of Pregnane X Receptor (hPXR) against the NCATS DSHEA and TCM libraries: Luminescence Readout (AID 1920060).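 Further: HepG2 cells carrying hPXR luciferase reporter stimulated with rifampicin at 2 µM; 0% is about no effect.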 The procedure, abridged:
(§3)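 Antagonist mode: rifampicin 2 uM final co-added with compounds to hPXR-LucHepG2 cells for 24 h at 37C. Viability by CellTiter-Fluor, Ex/Em 405/540 nm, 1 h; reporter by ONE-Glo luminescence.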

Assay [17] in a line: Dual reporter qHTS for antagonist of Pregnane X Receptor (hPXR) against the NCATS DSHEA and TCM libraries: Fluorescence Readout (AID 1920061). Further: 0% is about no effect. The procedure, abridged: as §3

Unmarked numbers belong to inactive results. Inconclusive results are not listed. Active and inactive are the calls of the source. The call rests on the fitted dose curve; in most records, active means well fitted curve in the direction sought with a large enough effect; inconclusive means small, poorly fitted or top-dose-only effect, or another doubt; inactive means no such curve, though single readings can be large; an effect the other way counts as inactive or inconclusive.

Sequence of Cytochrome P450 2D6 (Homo sapiens) (P10635 whole entry, looked up): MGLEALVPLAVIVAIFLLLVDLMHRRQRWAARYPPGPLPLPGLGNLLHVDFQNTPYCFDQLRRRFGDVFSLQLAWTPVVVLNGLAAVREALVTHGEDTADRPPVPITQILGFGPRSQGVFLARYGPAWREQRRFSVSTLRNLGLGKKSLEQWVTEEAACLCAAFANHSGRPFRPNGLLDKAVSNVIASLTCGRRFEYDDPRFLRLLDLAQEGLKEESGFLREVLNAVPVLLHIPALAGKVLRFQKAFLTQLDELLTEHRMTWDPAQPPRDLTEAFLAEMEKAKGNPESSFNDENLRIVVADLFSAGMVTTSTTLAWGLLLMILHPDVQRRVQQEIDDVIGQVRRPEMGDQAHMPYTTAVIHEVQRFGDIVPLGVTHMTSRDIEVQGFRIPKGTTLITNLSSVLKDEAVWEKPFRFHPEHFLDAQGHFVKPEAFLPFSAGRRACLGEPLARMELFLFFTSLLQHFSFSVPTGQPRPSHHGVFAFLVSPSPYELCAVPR
Sequence of Cytochrome P450 3A4 (Homo sapiens) (P08684 whole entry, looked up): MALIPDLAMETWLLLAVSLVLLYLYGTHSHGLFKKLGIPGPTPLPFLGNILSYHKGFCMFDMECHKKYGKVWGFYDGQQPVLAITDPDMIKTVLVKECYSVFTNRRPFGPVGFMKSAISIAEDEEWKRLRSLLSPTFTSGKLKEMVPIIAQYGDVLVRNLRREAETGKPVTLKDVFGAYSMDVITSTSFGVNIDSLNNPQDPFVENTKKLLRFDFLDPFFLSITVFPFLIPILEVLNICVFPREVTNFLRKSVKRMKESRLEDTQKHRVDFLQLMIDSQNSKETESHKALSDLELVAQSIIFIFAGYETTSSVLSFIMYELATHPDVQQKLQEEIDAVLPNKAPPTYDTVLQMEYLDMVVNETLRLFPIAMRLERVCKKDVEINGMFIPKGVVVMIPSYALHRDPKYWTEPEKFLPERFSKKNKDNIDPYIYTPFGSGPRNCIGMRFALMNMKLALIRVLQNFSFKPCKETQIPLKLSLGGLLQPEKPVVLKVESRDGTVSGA
Sequence of Cytochrome P450 2C9 (Homo sapiens) (P11712 whole entry, looked up): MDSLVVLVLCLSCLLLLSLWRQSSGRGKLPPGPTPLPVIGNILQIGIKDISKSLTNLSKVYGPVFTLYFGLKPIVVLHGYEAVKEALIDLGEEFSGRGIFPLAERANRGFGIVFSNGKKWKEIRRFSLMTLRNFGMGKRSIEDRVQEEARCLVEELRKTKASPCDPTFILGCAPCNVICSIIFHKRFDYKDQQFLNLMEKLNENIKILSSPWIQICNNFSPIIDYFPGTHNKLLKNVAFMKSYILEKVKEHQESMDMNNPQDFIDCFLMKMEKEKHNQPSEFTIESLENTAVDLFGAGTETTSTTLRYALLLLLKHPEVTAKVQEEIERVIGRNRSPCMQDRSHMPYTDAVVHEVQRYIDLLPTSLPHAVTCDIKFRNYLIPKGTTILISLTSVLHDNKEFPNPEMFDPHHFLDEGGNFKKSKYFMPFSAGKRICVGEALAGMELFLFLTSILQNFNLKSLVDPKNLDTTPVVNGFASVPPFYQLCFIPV

`Nc1ncnc2c1nc(Cl)n2[C@@H]1O[C@H](CO)[C@@H](O)[C@@H]1O`: the Potency in [1] is 1.18 µM (active); in [2] it was 16.6 µM (active); in assay [3] it was 0.235 µM (active); in assay [4], 20.9 µM (active); in [5], 13.2 µM (active).

Regarding `CCS(=O)(=O)N1CC(CC#N)(n2cc(-c3ncnc4[nH]ccc34)cn2)C1`, the Potency in assay [1] is 2.09 µM (active); in assay [2] it was 0.332 µM (active); in assay [6] it was 5.9 µM (active); in assay [5], 23.5 µM (active).

Regarding `CN[C@@H](C)C(=O)N[C@H]1CN(C(=O)CC(C)C)CC[C@H]2CC[C@@H](C(=O)NC(c3ccccc3)c3ccccc3)N2C1=O`, the values for the Potency in assay [1], in assay [2] and in assay [3] were 1.32 µM (active), 13.2 µM (active) and 9.35 µM (active), respectively. For the same compound, the Potency entry in [7] is “inactive”.

For `CC(C)n1cnc2c(NCCCCCCNC(=O)OC(C)(C)C)nc(NCCO)nc21`, the Potency in assay [1] is 26.4 µM (active); in [2] it was 23.5 µM (active); in assay [6] it was 16.6 µM (active); in assay [8] it was 14.8 µM (active).

Regarding `Nc1ncnc2c1ncn2[C@@H]1O[C@H](CO)C[C@@H]1O`, the Potency result in assay [1], in [2], in assay [3], in assay [6] and in assay [7] was “inactive” in each case. Besides, the Potency in assay [4] was 37.2 µM (active).

`CCOc1ccc(Nc2nc(-c3c(C)nc4ccccn34)cs2)cc1`: the Potency result in assay [1], in assay [2], in assay [4] and in [5] was “inactive” each time. In assay [7], the Potency was 0.0037 µM (active).

For the compound `CC(C)=CC[C@@H](O)C1=CC(=O)c2c(O)ccc(O)c2C1=O`, the Potency was 0.469 µM (active) in assay [1]; 0.418 µM (active) in [2]; 0.264 µM (active) in assay [3]; 1.87 µM (active) in [8]; 1.32 µM (active) in assay [7]; 1.18 µM (active) in [4]. Besides, the Potency in assay [5] is 0.833 µM (active).

For `Cc1c(O)cccc1C(=O)N[C@@H](CSc1ccccc1)[C@H](O)CN1C[C@H]2CCCC[C@@H]2C[C@@H]1C(=O)NC(C)(C)C`, the Potency was 29.6 µM (active) in [1]; 23.5 µM (active) in assay [2]; 26.4 µM (active) in [3]; 18.7 µM (active) in assay [6]; 18.7 µM (active) in assay [8]; 26.4 µM (active) in [7]. In addition, the values for the Potency in [4] and in [5] were 18.7 µM (active) and 20.9 µM (active), respectively.

As for `Cc1ccccc1C(C(=O)NC1CCCCC1)N(C(=O)Cn1ccnc1C)c1cccc(F)c1` (centres undefined), the Potency entry in [1], in [2], in [3] and in assay [4] was “inactive” throughout.

Turning to `COc1cc(O)c2c(c1)C(=O)c1cc(C)cc(O)c1C2=O`, the Potency result in assay [1], in assay [2], in assay [3], in assay [6], in assay [8] and in assay [7] was “inactive” in each case. In addition, the Potency entry in [15] is “inactive”. The compound was classed as inactive in assay [9], in [10], in [11], in assay [12], in assay [14] and in assay [16]. Also, in [17], the compound was classed as inactive. Moreover, in assay [13], the max response is 1.06%.

With `O=c1ccn([C@@H]2O[C@H](CO)[C@H](O)[C@H]2O)c(=O)[nH]1`, the Potency entry in assay [1], in assay [2], in assay [3], in assay [6] and in assay [5] was “inactive” in each case.

In the case of `CC(C)(C(=O)NCC(F)(F)C(F)(F)F)C(=O)N[C@@H]1C(=O)Nc2ccccc2-c2ccccc21`, the Potency is 16.6 µM (active) in [1], 10.5 µM (active) in assay [2], 18.7 µM (active) in assay [3] and 3.32 µM (active) in [6]. In addition, the Potency result in [8], in assay [7] and in assay [5] was “inactive” in each case.

In the case of `COc1ccc2c(Oc3ccc(NC(=O)c4c(C)n(CC(C)(C)O)n(-c5ccccc5)c4=O)cc3F)ccnc2c1`, the figures for the Potency in [1], in assay [2] and in [8] were 20.9 µM (active), 14.8 µM (active) and 23.5 µM (active), respectively.

Take `CCOC1OC(=O)C[C@H]1NC(=O)[C@@H]1CCCN1C(=O)[C@@H](NC(=O)c1ccc(N)c(Cl)c1)C(C)(C)C` (some centres undefined): the Potency entry in [1], in [2], in assay [3], in assay [6], in assay [7] and in assay [4] was “inactive” in each case. Further, the Potency entry in assay [5] is “inactive”.
